Source: PubChem BioAssay (NCATS)
Values without a mark were called inactive. Calls come from the whole dose curve; as a rule, active = well fitted curve in the direction sought with a large enough effect; inconclusive = small, poorly fitted or top-dose-only effect, or another doubt; inactive = no such curve, though single readings can be large or run the other way.

Assay: Validation qHTS assay for inhibitors of Activation Induced Cytidine Deaminase (AID): UDG Counterscreen signal (AID 1347427); note: 0% is about no effect
Conditions: biochemical UDG counterscreen, fluorescence signal; series mostly up to 115 µM; activity, negative = inhibition: at the top concentration
From the text: Assay Provider (PI) Patricia Gearhart Ph.D.
National Institute on Aging
National Institute of Health (NIH), Bethesda, MD
Assay Provider (PI) Rahul Kohli Ph.D.
Perelman School of Medicine
University of Pennsylvania, Philadelphia, PA
Activation-Induced Deaminase (AID) is a cytosine deaminase which converts cytosine into uracil within stretches of ssDNA. The presence of uracil in DNA initiates a cascade of mutagenic DNA repair to introduce point mutations and DNA double strand breaks. Specific targeting of AID to the immunoglobulin heavy chain loci (Igh) promotes mutagenesis in the antibody variable region for somatic hypermutation (SHM) or switch regions leading to class switch recombination (CSR). However, AID also plays a role in accumulating unnecessary mutations across the genome. Mis-targeting of AID results in the initiation of tumor development and leads to greater drug resistance among cancer cells when continually expressed. To identify an AID inhibitor, a small molecule library will be screened in collaboration with NCATS core facility at NIH. To confirm biological function, inhibitors will be examined in an in vitro murine B-cell activation assay and subsequent secondary validation screens. Top molecules will be further screened to identify inhibitory efficacy against a wild type primary splenocytes assay. Using these approaches, we hope to identify a small molecule with great efficacy and low toxicity for use as a molecular probe to further characterize AID's intricacies, or even as a therapeutic.
A FRET based analysis of cytosine deamination, was developed to identify potential inhibitors of AID catalytic activity. This screen has two signal output, Read 1 evaluates the AID inhibition response. The second readout (Read 2) evaluates UDG response and is uses as a counterscreen to exclude false positive inhibitors. Inhibition in AID and inactivity in the UDG signal is the desired outcome for this assay.
SEQUENCE No. (e.g., 1, 2, 3, etc.); […] (e.g., Cells, Incubation, Reagent, etc.); VALUE; DESCRIPTION
1a; Reagent; 3 uL; [4/3x] 1 uM AID/2.67 U/mL UDG
1b; Reagent; 3 uL; 2 U/mL UDG
1c; Reagent; 3 uL; 1 uM AID
2a; Compound; 46 nL; Follow-up plates (0.64 uM - 10 mM)
2b; Control; 46 nL; ATA ([…] - 10 mM)
3; Time; 10 min; incubation at room temperature
5; Time; 4 hr; incubation at room temperature
6; Reagent; 4 uL; [2x] 250 mM NaOH
7; Time; 15 sec; centrifuge at 1000 rpm
8; Time; 30 min; incubation at room temperature
9a; Detection; fluorescence (Read 1: AID); EnVision (PerkinElmer) plate reader, 540 excitation and 590 emission filters
9b; Detection; fluorescence (Read 2: UDG); EnVision (PerkinElmer) plate reader, 560 excitation and 665 emission filters
NOTES (numbers refer to sequence above)
1a; Reagents were dispensed in a medium-binding black solid-bottom Greiner plates (789176F) using a BioRptr liquid dispenser. Dispense 3 uL of [4/3x] 1 uM AID (provided by Kohli lab) and [4/3x] 2 U/mL UDG (NEB M0280L) into columns 1, 2, 5 to 48.
1b; Dispense 3 uL of [4/3x] 2 U/mL UDG into column 3.
1c; Dispense 3 uL of [4/3x] 1 uM AID into column 4.
2b; 10 mM Aurintricarboxylic Acid (Sigma A1895) (ATA, 8-point, n = 2, 1:2.5 dilution in column 2) double pin-transferred (Dip Factor = 2) using the Kalypsys (Wako USA) pintool equipped with a 1536 pinhead for a [final] range of 186 nM - 114 uM.
3; Room temperature incubation.
4; Dispense 1 uL of substrate mixture from the Kohli lab [4x] […] DJC20 and [4x] 250 nM DJC23 into columns 1 to 48 .
5; Room temperature incubation.
6; Dispense 4 uL of substrate mixture [2x] 250 mM NaOH into columns 1 to 48.
7; Centrifugation step to remove bubbles.
8; Room temperature incubation
9a; Fluorescence signal (column label AID) was read using the EnVision plate reader. Excitation filter = 540(8) nm, barcode = 311; Emission filter = 590(20) nm, barcode = 217; Mirror = D555, barcode = 405.
9b; Fluorescence signal (column label UDG) was read using the EnVision plate reader. […]

Row | SMILES | activity, negative = inhibition
1 | CN(C)c1cc2c(Nc3ccc4c(cnn4Cc4ccccc4)c3)ncnc2cn1 | 1.93%
2 | COc1cccc2c1[C@@H]1CN(CCCCn3c(=O)[nH]c4c(sc5ncc(-c6ccccc6)nc54)c3=O)C[C@@H]1CO2 | 6.26%
3 | C[N+](C)(C)CCO | 17.5%
4 | Nc1ncnc2n[nH]c(Nc3ccc(F)cc3)c12 | 2.32%
5 | CCN(CC)CCNC(=O)c1ccc(NS(C)(=O)=O)cc1 | 13.9%
6 | O=[N+]([O-])c1ccc(-c2nc(-c3ccc(F)cc3)c(-c3ccncc3)[nH]2)cc1 | 8.24%
7 | NC(N)=NCCCCN=C(N)N | 12.5%
8 | Cc1nn(-c2ccccc2)c(C)c1/C=N/N1CCN(Cc2ccccc2)CC1 | -4.72%
9 | Brc1ccc([C@H]2CN3CCSC3=N2)cc1 | 11.1%
10 | O=C1NC(=O)/C(=C/c2ccc3c(c2)OC(F)(F)O3)S1 | 11.7%
11 | Clc1ccc2c(c1)N=C(N1CCNCC1)c1ccccc1N2 | 3.67%
12 | N[C@@H](Cn1ccc(=O)c(O)c1)C(=O)O | 11.1%
13 | Cn1cnc2c(NCc3ccccc3)nc(NCCO)nc21 | 6.78%
14 | COc1ccccc1N1CCN(CCN2C(=O)CC3(CCCC3)CC2=O)CC1 | 13.2%
15 | CC(C)N(CCC(=O)c1ccc2ccccc2c1)Cc1ccccc1 | 5.16%
16 | COC(=O)C1=CO[C@@H](O)[C@@H]2C(CO)=CC[C@H]12 | 10.7%
17 | O=C1NC(c2cccc([N+](=O)[O-])c2)=CCN1c1ccccc1O | 11.7%
